The record followed here is ChEMBL document CHEMBL2218924, “A broad activity screen in support of a chemogenomic map for kinase signalling research and drug discovery” (Biochem J, 2013).

Assay [1] has as its target T1, Ephrin type-A receptor 3 (Homo sapiens) (UniProt P29320).
T1 sequence (whole entry): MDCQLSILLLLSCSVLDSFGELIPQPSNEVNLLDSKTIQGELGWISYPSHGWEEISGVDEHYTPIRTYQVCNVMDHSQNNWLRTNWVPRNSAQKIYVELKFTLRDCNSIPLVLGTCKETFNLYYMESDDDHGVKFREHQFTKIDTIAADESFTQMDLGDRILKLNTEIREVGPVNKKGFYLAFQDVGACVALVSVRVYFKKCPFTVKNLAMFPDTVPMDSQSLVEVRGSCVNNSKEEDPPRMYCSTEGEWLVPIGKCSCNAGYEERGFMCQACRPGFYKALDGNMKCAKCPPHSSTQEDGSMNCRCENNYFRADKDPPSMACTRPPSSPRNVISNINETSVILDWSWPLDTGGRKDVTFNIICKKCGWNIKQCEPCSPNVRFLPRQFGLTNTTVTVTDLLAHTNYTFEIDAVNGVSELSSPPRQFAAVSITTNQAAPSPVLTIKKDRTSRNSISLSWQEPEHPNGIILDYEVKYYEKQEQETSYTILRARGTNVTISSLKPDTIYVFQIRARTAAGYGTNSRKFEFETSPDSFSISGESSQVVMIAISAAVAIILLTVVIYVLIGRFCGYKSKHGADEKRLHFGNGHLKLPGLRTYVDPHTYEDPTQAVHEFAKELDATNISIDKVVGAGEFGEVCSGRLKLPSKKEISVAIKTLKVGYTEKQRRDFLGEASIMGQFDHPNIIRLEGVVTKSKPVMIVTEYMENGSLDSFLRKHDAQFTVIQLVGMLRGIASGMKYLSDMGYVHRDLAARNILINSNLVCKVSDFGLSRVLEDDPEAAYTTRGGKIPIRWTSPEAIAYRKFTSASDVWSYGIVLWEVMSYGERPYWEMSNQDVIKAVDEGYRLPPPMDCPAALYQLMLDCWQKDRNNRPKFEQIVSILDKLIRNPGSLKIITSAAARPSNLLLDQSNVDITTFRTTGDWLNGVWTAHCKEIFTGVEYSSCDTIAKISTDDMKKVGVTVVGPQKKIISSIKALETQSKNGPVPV
The settings on record: at 10 µM.

For assay [2], the target named is Ephrin type-A receptor 4 (Homo sapiens) (UniProt P54764). The conditions noted are these: at 1 µM.
Ephrin type-A receptor 4 (Homo sapiens), sequence (P54764 whole entry): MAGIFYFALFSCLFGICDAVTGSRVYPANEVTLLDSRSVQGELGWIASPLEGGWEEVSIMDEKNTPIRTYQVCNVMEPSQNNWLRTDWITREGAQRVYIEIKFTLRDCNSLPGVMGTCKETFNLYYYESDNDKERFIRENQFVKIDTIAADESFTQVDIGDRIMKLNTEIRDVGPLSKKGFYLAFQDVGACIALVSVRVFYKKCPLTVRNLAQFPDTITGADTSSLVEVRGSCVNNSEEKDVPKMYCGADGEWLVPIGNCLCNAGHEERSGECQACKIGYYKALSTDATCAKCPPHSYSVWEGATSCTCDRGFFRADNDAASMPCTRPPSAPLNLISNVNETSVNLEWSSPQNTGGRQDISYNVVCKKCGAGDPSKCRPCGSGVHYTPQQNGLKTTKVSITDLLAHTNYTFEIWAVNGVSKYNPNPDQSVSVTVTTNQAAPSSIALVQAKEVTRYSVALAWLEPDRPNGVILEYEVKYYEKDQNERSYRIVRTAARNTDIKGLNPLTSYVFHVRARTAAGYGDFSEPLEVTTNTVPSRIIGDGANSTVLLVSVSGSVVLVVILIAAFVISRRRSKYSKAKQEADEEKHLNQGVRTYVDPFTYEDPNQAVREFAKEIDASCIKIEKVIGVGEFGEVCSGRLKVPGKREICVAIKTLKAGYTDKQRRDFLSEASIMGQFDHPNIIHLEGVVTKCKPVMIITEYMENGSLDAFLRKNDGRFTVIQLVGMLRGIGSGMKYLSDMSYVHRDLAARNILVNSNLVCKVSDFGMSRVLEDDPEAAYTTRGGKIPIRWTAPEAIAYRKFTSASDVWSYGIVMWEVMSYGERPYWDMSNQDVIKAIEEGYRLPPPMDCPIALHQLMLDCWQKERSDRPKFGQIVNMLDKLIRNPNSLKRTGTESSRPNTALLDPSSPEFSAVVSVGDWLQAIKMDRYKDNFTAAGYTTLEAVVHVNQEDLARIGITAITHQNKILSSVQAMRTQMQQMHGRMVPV
The target is the same in assay [3]. The settings on record: at 10 µM.
Assay [4] has as its target Ephrin type-A receptor 5 (Homo sapiens) (UniProt P54756). The settings on record: at 1 µM.
The target is the same in assay [5]. The conditions noted are these: at 10 µM.
In assay [6] the target is Ephrin type-A receptor 7 (Homo sapiens) (UniProt Q15375). The settings on record: at 1 µM.
Ephrin type-A receptor 7 (Homo sapiens), sequence (Q15375 28-998 limits assumed): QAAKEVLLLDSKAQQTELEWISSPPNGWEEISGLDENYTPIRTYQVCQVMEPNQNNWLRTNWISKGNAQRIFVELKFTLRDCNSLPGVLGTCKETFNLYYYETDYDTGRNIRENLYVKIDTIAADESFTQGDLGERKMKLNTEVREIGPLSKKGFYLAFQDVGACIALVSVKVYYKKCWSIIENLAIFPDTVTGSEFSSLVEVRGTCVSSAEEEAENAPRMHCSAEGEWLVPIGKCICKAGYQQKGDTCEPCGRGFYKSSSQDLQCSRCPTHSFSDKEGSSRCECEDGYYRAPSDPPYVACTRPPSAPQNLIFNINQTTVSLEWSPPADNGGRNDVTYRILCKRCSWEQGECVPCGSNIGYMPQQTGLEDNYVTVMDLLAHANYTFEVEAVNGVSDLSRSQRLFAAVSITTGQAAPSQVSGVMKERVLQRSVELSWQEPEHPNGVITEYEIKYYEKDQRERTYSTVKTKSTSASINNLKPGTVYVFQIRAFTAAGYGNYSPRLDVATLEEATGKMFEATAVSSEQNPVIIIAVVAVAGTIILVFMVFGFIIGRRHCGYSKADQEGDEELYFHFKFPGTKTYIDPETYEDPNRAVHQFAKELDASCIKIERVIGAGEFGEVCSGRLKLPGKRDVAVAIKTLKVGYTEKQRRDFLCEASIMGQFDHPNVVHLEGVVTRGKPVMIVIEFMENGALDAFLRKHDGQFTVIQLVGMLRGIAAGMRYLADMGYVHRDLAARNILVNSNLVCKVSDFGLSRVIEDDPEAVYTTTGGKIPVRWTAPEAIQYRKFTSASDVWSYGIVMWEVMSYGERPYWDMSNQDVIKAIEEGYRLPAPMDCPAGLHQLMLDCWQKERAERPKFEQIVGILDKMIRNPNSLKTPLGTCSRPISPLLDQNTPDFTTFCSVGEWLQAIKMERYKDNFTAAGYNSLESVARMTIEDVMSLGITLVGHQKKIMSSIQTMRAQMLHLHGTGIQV
For assay [7] the target is unchanged. The conditions noted are these: at 10 µM.
Assay [8] addresses T2, Ephrin type-A receptor 8 (Homo sapiens) (UniProt P29322).
T2 sequence (whole entry): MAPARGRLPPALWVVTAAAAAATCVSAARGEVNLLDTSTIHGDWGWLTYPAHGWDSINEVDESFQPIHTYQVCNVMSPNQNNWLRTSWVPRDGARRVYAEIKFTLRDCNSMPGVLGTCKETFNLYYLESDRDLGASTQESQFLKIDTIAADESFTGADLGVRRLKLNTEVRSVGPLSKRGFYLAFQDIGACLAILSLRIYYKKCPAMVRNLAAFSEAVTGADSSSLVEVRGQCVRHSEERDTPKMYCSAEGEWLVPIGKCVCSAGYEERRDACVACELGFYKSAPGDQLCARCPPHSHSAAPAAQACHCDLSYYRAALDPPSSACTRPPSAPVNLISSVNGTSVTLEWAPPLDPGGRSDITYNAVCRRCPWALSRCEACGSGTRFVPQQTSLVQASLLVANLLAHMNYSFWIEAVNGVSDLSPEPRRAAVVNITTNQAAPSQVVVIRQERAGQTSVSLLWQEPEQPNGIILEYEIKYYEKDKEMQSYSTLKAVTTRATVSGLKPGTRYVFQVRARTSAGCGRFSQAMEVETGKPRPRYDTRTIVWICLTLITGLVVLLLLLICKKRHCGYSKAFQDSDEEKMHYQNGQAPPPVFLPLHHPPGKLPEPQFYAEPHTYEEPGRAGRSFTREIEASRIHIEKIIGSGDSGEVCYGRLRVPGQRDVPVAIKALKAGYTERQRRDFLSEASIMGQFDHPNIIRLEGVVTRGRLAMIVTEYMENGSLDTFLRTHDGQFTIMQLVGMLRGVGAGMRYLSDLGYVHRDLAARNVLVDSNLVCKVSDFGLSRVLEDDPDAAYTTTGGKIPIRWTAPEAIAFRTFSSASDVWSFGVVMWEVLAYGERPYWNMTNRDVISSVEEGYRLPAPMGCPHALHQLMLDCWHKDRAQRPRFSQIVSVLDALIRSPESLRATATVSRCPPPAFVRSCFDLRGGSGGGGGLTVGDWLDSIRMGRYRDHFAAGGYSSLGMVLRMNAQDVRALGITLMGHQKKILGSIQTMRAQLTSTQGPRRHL
The settings on record: at 1 µM.

The target in assay [9] is T2, Ephrin type-A receptor 8 (Homo sapiens). The conditions noted are these: at 10 µM.
Assay [10] concerns the target T3, Ephrin type-B receptor 1 (Homo sapiens) (UniProt P54762).
T3 sequence (whole entry): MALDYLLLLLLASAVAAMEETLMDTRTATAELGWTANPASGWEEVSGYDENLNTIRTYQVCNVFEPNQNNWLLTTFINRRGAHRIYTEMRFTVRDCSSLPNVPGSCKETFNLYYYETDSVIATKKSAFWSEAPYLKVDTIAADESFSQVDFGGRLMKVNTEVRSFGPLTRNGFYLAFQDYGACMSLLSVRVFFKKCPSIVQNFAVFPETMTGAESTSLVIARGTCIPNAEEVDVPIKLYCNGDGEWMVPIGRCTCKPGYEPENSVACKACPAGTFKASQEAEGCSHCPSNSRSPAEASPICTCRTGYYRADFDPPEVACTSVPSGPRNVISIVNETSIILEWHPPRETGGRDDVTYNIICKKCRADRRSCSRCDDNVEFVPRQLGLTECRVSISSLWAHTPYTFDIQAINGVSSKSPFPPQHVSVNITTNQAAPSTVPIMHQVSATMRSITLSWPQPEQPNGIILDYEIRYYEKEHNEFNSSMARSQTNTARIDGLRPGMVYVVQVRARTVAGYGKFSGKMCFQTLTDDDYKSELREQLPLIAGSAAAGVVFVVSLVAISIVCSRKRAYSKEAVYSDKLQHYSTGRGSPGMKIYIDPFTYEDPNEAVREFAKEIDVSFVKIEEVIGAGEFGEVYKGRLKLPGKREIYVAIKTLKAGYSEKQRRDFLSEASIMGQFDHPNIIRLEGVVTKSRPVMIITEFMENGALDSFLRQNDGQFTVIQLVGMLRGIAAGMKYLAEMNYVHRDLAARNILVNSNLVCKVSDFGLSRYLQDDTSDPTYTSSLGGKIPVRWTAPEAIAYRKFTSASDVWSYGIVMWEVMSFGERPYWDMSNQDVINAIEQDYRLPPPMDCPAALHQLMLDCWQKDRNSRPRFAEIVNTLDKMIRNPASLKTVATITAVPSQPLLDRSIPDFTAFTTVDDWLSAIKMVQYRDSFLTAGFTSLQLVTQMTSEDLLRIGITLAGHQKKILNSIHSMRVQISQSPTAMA
The settings on record: at 1 µM.

Ephrin type-A receptor 5 (Homo sapiens), sequence (P54756 whole entry): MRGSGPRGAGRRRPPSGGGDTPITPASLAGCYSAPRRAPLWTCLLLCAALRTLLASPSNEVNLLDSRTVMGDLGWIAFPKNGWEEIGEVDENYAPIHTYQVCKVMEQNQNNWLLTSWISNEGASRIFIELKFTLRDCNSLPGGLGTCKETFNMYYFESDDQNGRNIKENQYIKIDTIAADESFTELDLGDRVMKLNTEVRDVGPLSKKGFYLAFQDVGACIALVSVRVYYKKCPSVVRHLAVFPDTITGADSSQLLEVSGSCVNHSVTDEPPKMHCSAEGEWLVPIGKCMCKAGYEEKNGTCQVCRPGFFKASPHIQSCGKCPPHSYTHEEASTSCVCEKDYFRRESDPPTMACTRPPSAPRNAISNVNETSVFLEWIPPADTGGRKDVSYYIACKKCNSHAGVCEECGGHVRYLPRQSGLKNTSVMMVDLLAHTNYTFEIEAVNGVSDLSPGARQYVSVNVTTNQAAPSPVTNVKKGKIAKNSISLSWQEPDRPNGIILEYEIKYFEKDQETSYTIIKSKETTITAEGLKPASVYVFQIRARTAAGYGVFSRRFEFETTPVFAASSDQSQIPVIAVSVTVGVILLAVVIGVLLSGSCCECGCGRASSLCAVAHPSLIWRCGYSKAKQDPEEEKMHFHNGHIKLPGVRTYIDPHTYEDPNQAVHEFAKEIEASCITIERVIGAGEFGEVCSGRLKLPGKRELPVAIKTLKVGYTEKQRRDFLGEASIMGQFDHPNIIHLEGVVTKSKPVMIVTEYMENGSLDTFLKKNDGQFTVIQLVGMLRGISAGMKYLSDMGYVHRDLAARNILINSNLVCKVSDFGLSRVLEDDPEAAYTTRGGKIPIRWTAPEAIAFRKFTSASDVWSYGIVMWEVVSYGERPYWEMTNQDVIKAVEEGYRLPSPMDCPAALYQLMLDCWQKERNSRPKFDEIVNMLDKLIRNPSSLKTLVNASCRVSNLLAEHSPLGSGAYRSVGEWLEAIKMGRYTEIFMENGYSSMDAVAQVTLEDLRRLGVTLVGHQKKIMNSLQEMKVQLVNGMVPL

Broadly, the residual activity is the signal under treatment as a percentage of the control signal. On to `COc1ccc(CNc2nc(N(CCO)CCO)nc3c2ncn3C(C)C)cc1`, for which the residual activity in assay [1] was determined as 90%; in [2], 110%; in assay [3] it was 110%; in assay [4] it was 126%; in assay [5], 105%; in assay [6], 92%. Besides, the residual activity was found to be 73% in assay [7], 99% in assay [8], 88% in assay [9] and 105% in assay [10].
